An excerpt weighted towards active compounds, which were near 3.9% of everything screened.
HGIII-sPLA2 inh – Inhibits HGIII-sPLA2 liposome hydrolysis, primary screen; Q9NZ20; QFRET BODIPY PC-A2 liposome hydrolysis, fluorescence; inhibition, % at 12.2 µM; 370,000 compounds, 0.56% hits; AID 743126;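 active = inhibition above mean plus 3 SD of compounds lying within the high and low control bounds, cut at about 19% in these data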;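 also: 0% = median of test compound wells and 100% = no enzyme DMSO wells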
HIF act – HIF pathway transcriptional activation; U2OS HRE-luciferase reporter, luminescence; normalized: DMSO 0%, desferrioxamine 100%; activation, % at 7.5 µM (by protocol); 300,000 compounds, 0.32% hits; AID 1910;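 active = mean activation of at least 10% of the iron chelator positive control signal, with at least half of replicates also reaching 10%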
Yeast superoxide – lowers age-related superoxide in aged yeast cells; S. cerevisiae aged cells, superoxide DHE fluorescence; active compounds read low; superoxide response (% of plate mean), % at 10 µM; 330,000 compounds, 0.18% hits;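 active = superoxide response under a set limit, about three screen SD below normal, cut at about 65% in these data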;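 also: yeast aged for seven days with compound at 30 °C before DHE staining; 100% = average MFI of all compound-treated wells on the plate with controls excluded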
PLC-gamma1 inh – blocks human PLC-gamma1 enzyme activity; purified PLC-gamma1, fluorogenic substrate, fluorescence; P19174; 370,000 compounds, 0.84% hits; AID 720700; inhibition, % at 12.2 µM; in the data active = inhibition above about 9.5%
AHR act – human AHR activation. P35869. AHR-responsive luciferase reporter cells, luminescence. activation, % at 5 µM. 320,000 compounds, 2.5% hits. AID 2796; in the data active = activation above about 47%;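 also: 0% = vehicle wells and 100% = reference agonist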
Target sequence (P35869 whole entry, looked up): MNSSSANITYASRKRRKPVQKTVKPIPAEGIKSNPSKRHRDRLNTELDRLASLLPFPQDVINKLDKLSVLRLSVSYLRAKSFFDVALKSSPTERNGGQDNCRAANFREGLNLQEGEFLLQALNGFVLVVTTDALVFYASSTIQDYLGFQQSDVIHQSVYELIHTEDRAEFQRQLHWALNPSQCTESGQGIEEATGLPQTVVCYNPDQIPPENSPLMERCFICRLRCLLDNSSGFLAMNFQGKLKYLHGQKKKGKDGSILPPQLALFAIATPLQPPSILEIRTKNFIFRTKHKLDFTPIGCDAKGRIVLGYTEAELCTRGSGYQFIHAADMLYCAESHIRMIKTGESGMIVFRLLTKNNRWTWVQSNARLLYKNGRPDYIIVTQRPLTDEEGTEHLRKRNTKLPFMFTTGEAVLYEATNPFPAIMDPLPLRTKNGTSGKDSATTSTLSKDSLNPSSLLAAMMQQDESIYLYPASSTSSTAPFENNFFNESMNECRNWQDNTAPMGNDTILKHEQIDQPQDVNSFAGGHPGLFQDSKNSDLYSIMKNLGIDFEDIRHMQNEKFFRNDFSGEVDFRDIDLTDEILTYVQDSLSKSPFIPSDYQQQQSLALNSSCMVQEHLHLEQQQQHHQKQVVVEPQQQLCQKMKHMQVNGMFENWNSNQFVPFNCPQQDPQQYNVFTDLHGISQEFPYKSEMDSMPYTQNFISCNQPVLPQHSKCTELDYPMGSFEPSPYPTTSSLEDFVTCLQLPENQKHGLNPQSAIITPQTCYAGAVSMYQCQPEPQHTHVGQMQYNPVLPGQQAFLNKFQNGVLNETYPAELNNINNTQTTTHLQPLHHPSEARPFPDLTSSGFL
PLC-beta3 inh – PLC-beta3 (human) inhibition, primary screen; Q01970; Purified PLC-beta3, fluorogenic substrate, fluorescence; inhibition, % at 12.2 µM; 370,000 compounds, 0.18% hits; in the data active = inhibition above about 11%;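 also: 0% = median of compound wells on plate and 100% = full blocker control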
An asterisk follows results filed as active.

Results for CC1=CCC2C(=O)N(c3cccc(C(=O)Nc4ccc(Cl)cc4)c3)C(=O)C2C1 (stereo not given) ?
HGIII-sPLA2 inh: -64; HIF act: -1; Yeast superoxide: 92; PLC-gamma1 inh: 8; AHR act: 69*; PLC-beta3 inh: -3

What do the screens show for `Cc1ccc(C(=O)c2oc3ccccc3c2NC(=O)c2cc(-c3cc(C)ccc3O)n[nH]2)cc1`?
HGIII-sPLA2 inh: -6; HIF act: -1; Yeast superoxide: 109; PLC-gamma1 inh: 1; AHR act: -6; PLC-beta3 inh: -9

What do the screens show for `O=C(COc1ccc(S(=O)(=O)N2CCOCC2)cc1Cl)NCc1ccc2c(c1)OCO2`?
HGIII-sPLA2 inh: -3; PLC-gamma1 inh: 3; PLC-beta3 inh: -1

How did CCCCNC(=O)c1cccnc1SCC(=O)Nc1ccccc1OC do in these assays?
HGIII-sPLA2 inh: 7; HIF act: 0; Yeast superoxide: 81; PLC-gamma1 inh: -4; AHR act: 6; PLC-beta3 inh: -3

How did Cc1ccc(C2CC2C(=O)NNC(=S)Nc2cccc(C)c2)cc1 (stereo not given) do in these assays?
HGIII-sPLA2 inh: 19; HIF act: 0; Yeast superoxide: 86; PLC-gamma1 inh: -2; AHR act: 4; PLC-beta3 inh: 1

How did CCCCOCCCNC(=O)C[C@H]1C[C@@]2(C(=O)OC)C(=C[C@H](C(C)C)O[C@@H]2C2CC2)N(Cc2cccc3ccccc23)C1=O do in these assays?
HGIII-sPLA2 inh: -8; PLC-gamma1 inh: 3; PLC-beta3 inh: -1

Results for CCOc1ccccc1CN1CCN(S(C)(=O)=O)CC1 ?
HGIII-sPLA2 inh: 2; HIF act: 14*; Yeast superoxide: 102; PLC-gamma1 inh: 1; AHR act: 6; PLC-beta3 inh: 1

What do the screens show for `COc1ccc(Cc2nc(-c3ccc(Br)o3)no2)cc1OC`?
HGIII-sPLA2 inh: -1; HIF act: 2; Yeast superoxide: 105; PLC-gamma1 inh: -3; AHR act: 47*; PLC-beta3 inh: -4

Results for Cc1ccc(Cl)cc1N1CCN(C(=O)CCCn2c(=O)c3cccn3c3cccnc32)CC1 ?
HGIII-sPLA2 inh: 1; HIF act: 0; Yeast superoxide: 90; PLC-gamma1 inh: 10*; AHR act: 6; PLC-beta3 inh: -6

What do the screens show for `Cc1ccccc1Nc1c(-c2cccnc2)nc2ccccn12`?
HGIII-sPLA2 inh: 5; HIF act: 0; Yeast superoxide: 99; PLC-gamma1 inh: -14; AHR act: 1; PLC-beta3 inh: -26

Results for Cn1c(NC(=O)/C=C/c2ccccc2)cc(=O)n(C)c1=O ?
HGIII-sPLA2 inh: 4; HIF act: 2; Yeast superoxide: 102; PLC-gamma1 inh: 5; AHR act: 78*; PLC-beta3 inh: 5

Results for CN(C)/C=N/c1nc2ccc3c(c2s1)CCCC3 ?
HGIII-sPLA2 inh: -8; HIF act: 3; Yeast superoxide: 108; PLC-gamma1 inh: -24; AHR act: 63*; PLC-beta3 inh: -23

Results for CC(C)C(c1nnnn1Cc1ccccc1)N(CCCO)Cc1cc2cc3c(cc2[nH]c1=O)OCO3 (stereo not given) ?
HGIII-sPLA2 inh: -13; HIF act: 0; Yeast superoxide: 89; PLC-gamma1 inh: -155; AHR act: 64*; PLC-beta3 inh: -194

What do the screens show for `COCCN1C[C@@H](CO)O[C@@H](n2cnc3c(N4CCOCC4)ncnc32)C1`?
HGIII-sPLA2 inh: 1; PLC-gamma1 inh: -1; PLC-beta3 inh: 1

How did C/C(=N\NC(=O)c1ccc(N(C)C)cc1)c1ccc(C)cc1C do in these assays?
HGIII-sPLA2 inh: 2; HIF act: 1; Yeast superoxide: 96; PLC-gamma1 inh: -18; AHR act: 31; PLC-beta3 inh: -18

How did Cc1cc(-n2c(C)cc(C(=O)COc3ccc(Cl)cc3C(N)=O)c2C)no1 do in these assays?
HGIII-sPLA2 inh: 11; Yeast superoxide: 92; PLC-gamma1 inh: -8; AHR act: 47*; PLC-beta3 inh: -13

What do the screens show for `CN(CCOC(=O)c1cc2ccccc2o1)C1CN(Cc2cn(Cc3ccc([N+](=O)[O-])cc3)nn2)S(=O)(=O)C1` (stereo not given)?
HGIII-sPLA2 inh: -8; PLC-gamma1 inh: 0; PLC-beta3 inh: 4

Results for CCCNC(=O)C(Cc1ccc(OC)cc1)NC(=O)c1ccc(C#N)cc1 (stereo not given) ?
HGIII-sPLA2 inh: 8; Yeast superoxide: 88; PLC-gamma1 inh: 0; AHR act: 1; PLC-beta3 inh: 1

How did O=C(NC(=S)Nc1ccccc1[N+](=O)[O-])c1ccccc1Cl do in these assays?
HGIII-sPLA2 inh: 8; HIF act: 2; Yeast superoxide: 103; PLC-gamma1 inh: 2; AHR act: 3; PLC-beta3 inh: -2

What do the screens show for `Cc1occc1C(=O)Nc1cc(=O)n(C)c(=O)n1C`?
HGIII-sPLA2 inh: 1; HIF act: -1; Yeast superoxide: 88; PLC-gamma1 inh: -3; AHR act: 66*; PLC-beta3 inh: -4

How did Cc1ccccc1Nc1c(-c2ccccn2)nc2ccccn12 do in these assays?
HGIII-sPLA2 inh: 8; HIF act: 13*; Yeast superoxide: 94; PLC-gamma1 inh: -4; AHR act: 1; PLC-beta3 inh: -13

Results for COc1ccccc1NC(=O)c1sc2nc(C)cc(C)c2c1N ?
HGIII-sPLA2 inh: 4; HIF act: 0; Yeast superoxide: 78; PLC-gamma1 inh: -68; AHR act: 50*; PLC-beta3 inh: -94

How did CN(CC(=O)Nc1cccc(C(F)(F)F)c1)C1=NS(=O)(=O)c2ccccc21 do in these assays?
HGIII-sPLA2 inh: -7; Yeast superoxide: 77; PLC-gamma1 inh: 2; AHR act: 0; PLC-beta3 inh: -1

How did COc1ccccc1/C=C/C=N/NC(=O)c1cnccn1 do in these assays?
HGIII-sPLA2 inh: 3; HIF act: 1; Yeast superoxide: 96; PLC-gamma1 inh: -14; AHR act: 18; PLC-beta3 inh: -21

Results for O=C(CCN1C(=O)C2CCCCC2C1=O)N1CCN(S(=O)(=O)c2c(F)cccc2F)CC1 (stereo not given) ?
HGIII-sPLA2 inh: 1; HIF act: 0; Yeast superoxide: 104; PLC-gamma1 inh: 2; AHR act: -1; PLC-beta3 inh: -3

How did O=c1c2ccccc2nc(-c2ccccc2)n1CCCn1ccnc1 do in these assays?
HGIII-sPLA2 inh: 5; HIF act: 0; Yeast superoxide: 98; PLC-gamma1 inh: 0; AHR act: 56*; PLC-beta3 inh: -4

Results for O=C(OCc1ccccc1)N(CCCCN(CCCNCc1ccccc1)C(=O)OCc1ccccc1)CCCNCc1ccccc1 ?
HGIII-sPLA2 inh: -27; PLC-gamma1 inh: 10.0*; PLC-beta3 inh: 4

What do the screens show for `COc1cc2c(C(=O)N3CCN(c4ccccc4F)CC3)cn(C)c(=O)c2cc1OC`?
HGIII-sPLA2 inh: -1; HIF act: 0; Yeast superoxide: 95; PLC-gamma1 inh: 1; AHR act: 2; PLC-beta3 inh: 0

What do the screens show for `COc1ccc(S(=O)(=O)Nc2cccc3c2O[C@H](CN(C)C(=O)Nc2ccc(C(F)(F)F)cc2)[C@@H](C)CN([C@H](C)CO)C3=O)cc1`?
HGIII-sPLA2 inh: -34; Yeast superoxide: 96; PLC-gamma1 inh: 9.9*; AHR act: 3; PLC-beta3 inh: 5

How did COc1ccc(/C=C/C(=O)Nc2cc(=O)n(C)c(=O)n2C)cc1 do in these assays?
HGIII-sPLA2 inh: 17; HIF act: 3; Yeast superoxide: 86; PLC-gamma1 inh: -16; AHR act: 47*; PLC-beta3 inh: -28
